Consider 35 compounds from PubChem BioAssay (NCATS).

“And” between values parts separate entries of the source, which are not always exact repeats. Identical values can stand only once. Inconclusive results are not listed. The source made the active and inactive calls. Unless noted, calls come from the whole dose curve.

Test [1] is described as follows: Cell Proliferation Assay against the HBL1 Cell Line (AID 651646; active = well fitted curve in the direction sought with a large enough effect; an effect the other way counts as inactive or inconclusive;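 note: cells exposed to compound for 48 h before reading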). The note with it: HBL1 DLBCL cells; at 46.1 µM (top of the series). An excerpt:
One class of targeted therapeutics showing early clinical success in killing of ABC DLBCL lines are small molecule inhibitors of the Bruton tyrosine kinase (BTK) 11.
Prior to any combination assays, using an NCATS developed oncology compound library called the Mechanism of Interrogation Plate (MIPE), two well studied ABC DLBCL lines (TMD8 and HBL1) were screened using a cell viability assay (CellTiterGlo) and a 12-point titration series for each single agent. These initial experiments offered insight into the concentration range that offered the best coverage of activity and non-activity to assure relevant data is generated. […]
A total of 500 log growing HBL1 cells are seeded per well in 5 uL of a RPMI with glutamine (or Glutamax), without phenol red plus 5% FBS and 1X Pen/Strep into 1536 -solid white high base tissue culture treated Greiner One Bio Plates (789173-F) using a multidrop combi dispenser and a small sterile cassette. […] The plates are then spun at 1000 rpms to remove bubbles and incubated for 15 minutes at room temperature before read on a ViewLux using a luminescent filter with a 10 second exposure. The relative luciferase units are used to calculated percent activity using DMSO as 100% and Bortezomib as 0%.

Test [2] can be described thus: Cell Proliferation Assay against the TMD8 Cell Line (Caspase readout at 16 hrs) (AID 651712; active = well fitted curve in the direction sought with a large enough effect; an effect the other way counts as inactive or inconclusive). The essentials: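 TMD8 cells (500/well) in phenol-red-free RPMI with glutamine, 5% FBS, were exposed to compounds for 16 h at 37 °C. Caspase 3/7 activation was read by Caspase-Glo luminescence; percent activity normalised to DMSO (0%) and 9.2 uM bortezomib final (100%).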

Test [3] can be described thus: qHTS assay for small molecule agonists of the antioxidant response element (ARE) signaling pathway (AID 651741; active = well fitted activation curve with a large enough effect in the signal ratio; the % refers to the signal ratio; note: potency is the fitted concentration of half-maximal effect; for activation: % of control where 0% means no effect). The essentials: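 Compounds in DMSO are pinned onto HepG2 ARE-bla cells (2,000/well) that were preincubated 5 h; plates stay 16 h at 37 C, then beta-lactamase activity is detected with LiveBLAzer B/G substrate by fluorescence.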
Test [4] can be described thus: qHTS assay for small molecule activators of the p53 signaling pathway (AID 651743; active = well fitted activation curve with a large enough effect in the signal ratio, not every such curve was filed as active; the % refers to the signal ratio; note: potency is the fitted concentration of half-maximal effect; for activation: % of control where 0% means no effect). The note with it: HCT-116 p53RE-bla, beta-lactamase FRET ratio, 16 h; activation: stronger effect = higher value. The method, boiled down: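 Cell-based beta-lactamase reporter (p53 response elements, HCT-116 background). After a 5-hour preincubation, cells received compound for 16 hours at 37 C; substrate development ran 2 hours at room temperature.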
In general terms: Quantitative high-throughput screening tests each substance at several concentrations.

Test [5] in a line: qHTS assay for small molecule disruptors of the mitochondrial membrane potential - 1 hr assay (AID 651754). Note: nearly all actives have a fitted effect of over 35% in size. Note: potency is the fitted concentration of half-maximal effect. The essentials:
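HepG2, 2,000 cells/well, overnight attachment; cpd or DMSO 1 hr, 37C/5% CO2; Mito-MPS dye 30 min, 37C; fluorescence monomer (490/535) and aggregate (540/590).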

Test [6] deals with Tumor necrosis factor (Homo sapiens) (UniProt P01375). The experiment in a line: qHTS assay to identify small molecules that stimulate Tumor Necrosis Factor-alpha (TNF-alpha) secretion (AID 651757; active = well fitted curve in the direction sought with a large enough effect in the signal ratio; the % refers to the signal ratio; note: 0% is about no effect). The method, boiled down: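 Read-out is HTRF, a TR-FRET sandwich of cryptate- and XL665-labeled anti-TNF-alpha antibodies detecting cytokine secreted by THP-1 cells. Cells had been incubated with test compounds at 37 C for 17 hrs beforehand.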

A short description of test [7]: qHTS assay to identify small molecules that stimulate interleukin-8 (IL-8) secretion (AID 651758; active = well fitted activation curve with a large enough effect in the signal ratio; the % refers to the signal ratio; note: potency is the fitted concentration of half-maximal effect; for activation: 0% is about no effect). The essentials:
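THP-1, 2000 cells/well; cpd 16 h, 37 C; add cryptate + XL665 anti-IL-8 Abs; RT 1-3 h; TR-FRET read.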

The nature of test [8]: qHTS assay for small molecule activators of the nuclear factor-kappa B (NF-kB) signaling pathway (AID 651749; active = well fitted activation curve with a large enough effect in the signal ratio; the % refers to the signal ratio; note: % of control where 0% means no effect). The note with it: NF-kB-bla ME-180 cells, beta-lactamase FRET ratio, 16 h; stronger effect = higher value. The essentials:
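Screening used 2,000 ME-180 reporter cells per well exposed to pinned compound (23 nL) or DMSO; after 16 hr at 37C, beta-lactamase expression under NF-kB control was assessed through FRET.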

Test [9] in a line: qHTS assay for small molecule disruptors of the mitochondrial membrane potential - 5 hr assay (AID 651755). Note: nearly all actives have a fitted effect of over 40% in size. Note: potency is the fitted concentration of half-maximal effect. The method, boiled down:
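HepG2 cells, attached overnight at 37C, were exposed to compound or DMSO for 5 hr at 37C, 5% CO2. Mito-MPS dye was then added for 30 min, and fluorescence read at 490/535 nm (monomers) and 540/590 nm (aggregates).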

Test [10] can be described thus: Cell Proliferation Assay against the TMD8 Cell Line (Caspase readout at 8 hrs) (AID 651713; active = well fitted curve in the direction sought with a large enough effect; an effect the other way counts as inactive or inconclusive;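 note: 0% = DMSO and 100% = 9.2 µM bortezomib caspase signal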). The essentials:
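Seed log-phase TMD8 cells, add compound by pin tool, incubate 8 h at 37C under 5% CO2, equilibrate to room temperature, add Caspase-Glo, wait 15 min, read luminescence; percent activity uses DMSO and 9.2 uM bortezomib controls.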

Chain of Tumor necrosis factor (Homo sapiens) (P01375 whole entry, looked up): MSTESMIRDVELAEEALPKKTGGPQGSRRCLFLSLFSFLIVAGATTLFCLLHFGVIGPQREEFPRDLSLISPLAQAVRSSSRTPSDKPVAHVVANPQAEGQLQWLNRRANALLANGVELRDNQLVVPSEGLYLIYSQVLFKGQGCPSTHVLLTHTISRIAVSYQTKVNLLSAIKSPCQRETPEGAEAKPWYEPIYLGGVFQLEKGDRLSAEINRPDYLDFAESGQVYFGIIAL

As for `CN1CC(=O)N/C1=N/C(=O)Nc1cccc(Cl)c1`, in test [1], the viability, percent of control was found to be 111%. In addition, the compound was called inactive in test [2].

As to `N=C1N=C(N)c2cc3ccccc3cc21`, the Potency in test [3] is 16.8 µM (active); in test [4] it was 35.5 µM (active); in [5], 6.68 µM (active). Besides, the result in test [6] was inactive.

As to `S=c1[nH]c2ccccc2s1`, the Potency in test [3] is 37.6 µM (active) and 27.3 µM (active). In test [4], the activation is -3.47% (inactive) and -2.03% (inactive). The Potency result in [7] is “inactive”.

For `CC(C)NCC(O)COc1cccc2ccccc12` (stereo not given), the Potency result in test [3], in test [5] and in test [9] was “inactive” each time. Further, the activation in [4] was -4.3% (inactive) and -0.33% (inactive); in test [8], -0.327% (inactive) and 0.291% (inactive). Besides, the compound was classed as inactive in [6].

For `O=C(Nc1ccccc1)c1cc([N+](=O)[O-])ccc1Cl`, in test [3], the Potency is 1.22 µM (active). The activation in test [4] was 4.29% (inactive).

`CC1(C)S[C@@H]2[C@H](NC(=O)[C@H](N)c3ccccc3)C(=O)N2[C@H]1C(=O)O`: the activation in test [4] was 1.65% (inactive). In addition, the result in [6] was inactive.

Consider `CCCOC(=O)c1ccc(O)cc1`, for which the activation in test [4] was -1.88% (inactive) and -2.94% (inactive) and -1.35% (inactive). Besides, the compound was classed as inactive in test [6]. The Potency entry in test [7] is “inactive”.

Turning to `CN(C)c1ccc(C(=C2C=CC(=[N+](C)C)C=C2)c2ccccc2)cc1`, the Potency is 0.75 µM (active) in test [5] and 0.841 µM (active) in test [9].

With `C#C[C@]1(O)CC[C@H]2[C@@H]3CCc4cc(O)ccc4[C@H]3CC[C@@]21C`, the activation in test [4] was 11.3% (inactive) and 11.7% (inactive); in test [8], 2.58% (inactive) and -0.453% (inactive). Moreover, the Potency entry in [5] and in test [9] was “inactive” in each case. Further, the compound was classed as inactive in test [6]. Further, the Potency in [7] was 75 µM (active).

Take `O=C(O)/C=C\C(=O)O`: the activation in test [4] was -1.58% (inactive); in test [8] it was -0.21% (inactive). Moreover, the call in test [6] was inactive.

In the case of `Nc1ccc(O)c([N+](=O)[O-])c1`, the Potency in [3] is 26.6 µM (active) and 24.3 µM (active); in test [5] it was 33.5 µM (active). For the same compound, the activation in test [8] is -0.599% (inactive) and -0.904% (inactive).

As for `O=C(O)c1cc(O)c(O)c(O)c1`, the activation in test [4] was -4.32% (inactive); in test [8], -0.583% (inactive). In addition, the Potency entry in test [5] and in test [9] was “inactive” in each case.

As to `O=C(O)c1ccccc1Nc1cccc(C(F)(F)F)c1`, the figures for the activation in test [4] and in [8] were 3.61% (inactive) and -0.0531% (inactive), respectively.

For the compound `CN(C)CCC(c1ccc(Cl)cc1)c1ccccn1` (stereo not given), the figures for the activation in test [4] and in [8] were -2.38% (inactive) and -0.341% (inactive), respectively. For the same compound, the Potency entry in test [9] is “inactive”. Besides, the call in [6] was inactive.

Regarding `Nc1nc2ccc([N+](=O)[O-])cc2s1`, the figures for the Potency in test [3], in [5] and in test [9] were 66.8 µM (active), 16.8 µM (active) and 16.8 µM (active), respectively. Moreover, the activation in test [8] was -0.326% (inactive).

Consider `O=C(O)[C@H](O)[C@@H](O)[C@H](O)[C@H](O)CO`, for which the Potency result in test [3] is “inactive”. Further, the activation in test [8] was -5.45% (inactive).

Turning to `Nc1ccc(O)c(C(=O)O)c1`, in [3], the Potency result was “inactive”. Besides, the activation was 0.238% (inactive) and -1.06% (inactive) in test [4]; -0.163% (inactive) and 0.962% (inactive) in test [8].

Take `c1ccc2sc(SSc3nc4ccccc4s3)nc2c1`: the Potency in [3] was 26.6 µM (active). Further, the activation in [4] was 1.84% (inactive) and -0.504% (inactive); in test [8], 3.06% (inactive) and 1.84% (inactive). In addition, in test [6], the result was inactive.

With `CN1[C@@H]2CC[C@H]1CC(OC(=O)C(CO)c1ccccc1)C2` (stereo not given in full), the Potency result in test [3] was “inactive”.

In the case of `C=CCc1cccc(/C=N/NC(=O)CN2CCN(Cc3ccccc3)CC2)c1O`, the viability, percent of control in [1] is 26%. Also, the outcome in test [10] was inactive.

`CCCCCCCCCCCCCCCC(=O)OC(C)C`: the activation in test [4] was -1.99% (inactive); in test [8], 0.837% (inactive).

For the compound `O=C1CN(/N=C/c2ccc([N+](=O)[O-])o2)C(=O)N1`, in test [4], the activation is 5.55% (inactive). In addition, in [5], the Potency is 37.6 µM (active). For the same compound, the Potency entry in test [7] is “inactive”.

Regarding `NCCO`, the Potency result in test [3] is “inactive”. Also, in test [4], the activation was -4.3% (inactive). In addition, in [6], the outcome was inactive.

With `Nc1ccc([N+](=O)[O-])cc1O`, the activation in test [4] is -1.9% (inactive) and 0.18% (inactive); in [8] it was 0.687% (inactive) and -0.798% (inactive).

With `CN1CCC[C@H]1c1cccnc1`, the Potency result in [5] and in test [9] was “inactive” in each case. Also, the call in test [6] was inactive.

`O=c1cc(-c2ccccc2)oc2ccccc12`: in test [3], the Potency was 4.61 µM (active) and 5.45 µM (active). The activation in test [8] was -0.929% (inactive) and -1.54% (inactive).

Turning to `COc1cc(/C=C/C(=O)CC(=O)/C=C/c2ccc(O)c(OC)c2)ccc1O`, the Potency in [3] is 25.9 µM (active); in [4], 31.6 µM (active); in [5], 3.76 µM (active); in test [9] it was 5.96 µM (active).

Regarding `COc1cc(CNC(=O)CCCC/C=C/C(C)C)ccc1O`, the activation in [4] was -1.8% (inactive) and -5.67% (inactive); in [8] it was 0.091% (inactive) and 0.703% (inactive). For the same compound, the Potency entry in [5] and in [9] was “inactive” each time. For the same compound, the result in test [6] was inactive.

With `CCCCCCCCCCCCCCCCCC(=O)O`, the Potency result in test [3], in test [5] and in [9] was “inactive” in each case. Besides, the activation in test [4] is 2.31% (inactive) and -5.31% (inactive) and -1.74% (inactive); in [8], -1.37% (inactive) and -0.0787% (inactive). The result in test [6] was inactive.

`O=C(OCc1ccccc1)c1ccccc1`: the activation in test [8] was 0.212% (inactive).

In the case of `CN(C)c1ccc(N=NS(=O)(=O)O)cc1`, the Potency in test [3] is 37.6 µM (active) and 24.3 µM (active); in test [5], 15 µM (active); in test [9], 8.41 µM (active). In addition, in test [4], the activation is -1.59% (inactive) and 15.3% (inactive).

Take `Nc1cc(-c2ccncc2)c[nH]c1=O`: the Potency entry in test [3] was “inactive”. Also, the activation in test [4] was -0.79% (inactive); in test [8], -2.44% (inactive).

As to `Oc1ccccc1O`, the activation in test [4] is 25.3% (inactive).

In the case of `C=CCCCCCCCCC(=O)O`, the activation is -2.56% (inactive) in [4] and -1.28% (inactive) in [8].

As for `c1cnc2c(c1)ccc1cccnc12`, the activation in test [8] was 1.8% (inactive). Moreover, the Potency result in test [5] was “inactive”.
